Source: PubChem BioAssay (Tox21)
Values without a mark were called inactive. Records with an inconclusive call do not appear. A call without a number means that no potency is given here. Active and inactive are the calls of the source. Unless noted, calls follow the shape of the dose curve; as a rule, active = well fitted curve in the direction sought with a large enough effect in the repeat runs; inconclusive = weak or mixed curves; inactive = no such curve, though single readings can be large; an effect the other way counts as inactive or inconclusive.

Key:
[1] = qHTS assay to identify small molecule HDAC inhibitors (AID 1259364); also: top concentration of the series differs between compounds; nearly all actives have a fitted effect of over 45% in size
Procedure, shortened: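 Wild-type HCT-116 cells, plated overnight at 37 C, exposed to compounds 2 hr at 37 C; luminogenic HDAC-Glo substrate then added 30 min at room temperature. Luminescence reports relative endogenous class I/II HDAC activity.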

[2] = qHTS assay to identify small molecule HDAC inhibitors - cell viability counter screen (AID 1259365); also: series mostly up to about 92 µM; nearly all actives have a fitted effect of over 50% in size
Procedure, shortened: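 Wild-type HCT-116 cells, 1,500/well, cultured overnight, then compound-treated 2 h at 37 C. Viability measured as ATP luminescence with CellTiter-Glo after 30 min at room temperature.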

[3] = qHTS assay to identify small molecule agonists of the sonic hedgehog signaling (Shh) pathway - cell viability counter screen (AID 1259366); also: nearly all actives have a fitted effect of over 50% in size; also: potency is read from the fitted curve at half-maximal effect
Procedure, shortened: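 NIH/3T3-derived Gli1-Luc reporter cells, 2,000 per well, received compound after 4 h and were treated about 23 h at 37C. Viability measured in the same wells by CellTiter-Fluor fluorescence after 1 h.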

[4] = qHTS assay to identify small molecule antagonists of the sonic hedgehog signaling (Shh) pathway - cell viability counter screen (AID 1259367); also: nearly all actives have a fitted effect of over 55% in size
Procedure, shortened: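 Cells: 3T3 Gli1-Luc, 2,000/well, 4 hr pre-incubation. Compounds in DMSO, then conditioned medium. Incubation 24 hr, 37C, 5% CO2. CellTiter-Fluor at 23 hr, 1 hr, fluorescence.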

[5] = qHTS assay to identify small molecule agonists of the sonic hedgehog signaling (Shh) pathway (AID 1259368; calls by dose curve;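 also: NIH/3T3-derived 3T3Gli1-Luc cells carrying a stable Gli1-driven firefly luciferase reporter; series mostly up to about 92 µM; nearly all actives have a fitted effect of over 15% in size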)
Procedure, shortened: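 NIH/3T3-derived 3T3Gli1-Luc cells with stably integrated Gli1-driven firefly luciferase, 2,000 cells/well, compounds added after 4 hr. Incubated 24 hr at 37C, 5% CO2; luminescence read after 30 min with luciferase reagent at room temperature.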

[6] = qHTS assay to identify small molecule antagonists of the sonic hedgehog signaling (Shh) pathway (AID 1259369; calls by dose curve; also: nearly all actives have a fitted effect of over 45% in size)
Procedure, shortened: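 NIH/3T3-derived Gli1-Luc reporter cells plated 4 h, dosed with compound, then stimulated with conditioned medium for 24 h at 37 C. Firefly luciferase luminescence read after 30 min with detection reagent at room temperature.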

[7] = qHTS assay to identify small molecule agonists of the androgen receptor (AR) signaling pathway in the presence of an antagonist - cell viability counter screen (AID 1259379); also: nearly all actives have a fitted effect of over 25% in size; also: potency is read from the fitted curve at half-maximal effect
Procedure, shortened: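 MDA-kb2 cells (MMTV-luciferase, AR/GR), 3,000/well, 5 h attachment, then 3.0 µM nilutamide (final) and compounds at 15 concentrations. Viability by CellTiter-Fluor fluorescence after 16 h at 37 °C, 0% CO2, in the reporter wells.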

[8] = qHTS assay to identify small molecule agonists of the estrogen receptor beta (ER-beta) signaling pathway - cell viability counter screen (AID 1259380); also: nearly all actives have a fitted effect of over 30% in size
Procedure, shortened: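 ER-beta-UAS-bla HEK293T cells in medium with 2% charcoal-stripped FBS, pre-incubated 6 hr, then treated 16 hr at 37C. Cytotoxicity read in the same wells by CellTiter-Glo luminescence after 30 min at room temperature.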

[9] = qHTS assay to identify small molecule antagonists of the estrogen receptor beta (ER-beta) signaling pathway - cell viability counter screen (AID 1259382);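 also: HEK293T cells carrying ER-beta-UAS-bla reporter stimulated with estradiol; series mostly up to about 92 µM; nearly all actives have a fitted effect of over 55% in size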
Procedure, shortened: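 ER-beta-UAS-bla HEK293T cells in 2% charcoal-stripped FBS medium, treated with compound plus 1 nM 17-beta-estradiol for 16 h at 37C. Viability read by CellTiter-Glo luminescence after 30 min at room temperature in the same wells.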

[10] = target: Estrogen receptor (Homo sapiens) (UniProt P03372); assay: qHTS assay to identify small molecule agonists of the estrogen receptor alpha (ER-alpha) signaling pathway in the presence of an antagonist (AID 1259383; calls by dose curve; also: top concentration of the series differs between compounds; nearly all actives have a fitted effect of over 15% in size)
Estrogen receptor (Homo sapiens), sequence (P03372 whole entry, looked up): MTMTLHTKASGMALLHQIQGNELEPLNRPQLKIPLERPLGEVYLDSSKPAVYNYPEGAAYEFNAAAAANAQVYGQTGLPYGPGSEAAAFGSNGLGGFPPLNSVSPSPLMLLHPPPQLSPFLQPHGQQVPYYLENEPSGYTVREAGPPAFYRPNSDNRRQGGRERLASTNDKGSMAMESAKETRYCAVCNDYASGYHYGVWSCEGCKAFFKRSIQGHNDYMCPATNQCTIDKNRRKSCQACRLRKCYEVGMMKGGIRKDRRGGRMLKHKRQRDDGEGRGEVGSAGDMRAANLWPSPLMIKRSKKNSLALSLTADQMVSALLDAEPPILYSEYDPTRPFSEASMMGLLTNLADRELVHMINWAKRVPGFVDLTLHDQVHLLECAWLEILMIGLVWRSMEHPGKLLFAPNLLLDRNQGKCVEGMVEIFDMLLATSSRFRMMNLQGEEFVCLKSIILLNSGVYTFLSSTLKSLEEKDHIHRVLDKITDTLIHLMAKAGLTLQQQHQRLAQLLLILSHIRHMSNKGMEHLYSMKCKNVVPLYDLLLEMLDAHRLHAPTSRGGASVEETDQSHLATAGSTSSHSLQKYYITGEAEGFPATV
Procedure, shortened: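 VM7Luc4E2 cells express endogenous full-length ER-alpha with an ERE-luciferase reporter and were hormone-deprived for 5 days. Compounds at 15 concentrations were added with 10.0nM ICI-182,780 for 22hr at 37C. Luminescence was read with ONE-Glo.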

[11] = target: Thyrotropin receptor (Homo sapiens) (UniProt P16473); assay: qHTS assay to identify small molecule antagonists of the thyroid stimulating hormone receptor (TSHR) signaling pathway (AID 1259385; calls by dose curve; also: nearly all actives have a fitted effect of over 20% in size)
Thyrotropin receptor (Homo sapiens), sequence (P16473 whole entry, looked up): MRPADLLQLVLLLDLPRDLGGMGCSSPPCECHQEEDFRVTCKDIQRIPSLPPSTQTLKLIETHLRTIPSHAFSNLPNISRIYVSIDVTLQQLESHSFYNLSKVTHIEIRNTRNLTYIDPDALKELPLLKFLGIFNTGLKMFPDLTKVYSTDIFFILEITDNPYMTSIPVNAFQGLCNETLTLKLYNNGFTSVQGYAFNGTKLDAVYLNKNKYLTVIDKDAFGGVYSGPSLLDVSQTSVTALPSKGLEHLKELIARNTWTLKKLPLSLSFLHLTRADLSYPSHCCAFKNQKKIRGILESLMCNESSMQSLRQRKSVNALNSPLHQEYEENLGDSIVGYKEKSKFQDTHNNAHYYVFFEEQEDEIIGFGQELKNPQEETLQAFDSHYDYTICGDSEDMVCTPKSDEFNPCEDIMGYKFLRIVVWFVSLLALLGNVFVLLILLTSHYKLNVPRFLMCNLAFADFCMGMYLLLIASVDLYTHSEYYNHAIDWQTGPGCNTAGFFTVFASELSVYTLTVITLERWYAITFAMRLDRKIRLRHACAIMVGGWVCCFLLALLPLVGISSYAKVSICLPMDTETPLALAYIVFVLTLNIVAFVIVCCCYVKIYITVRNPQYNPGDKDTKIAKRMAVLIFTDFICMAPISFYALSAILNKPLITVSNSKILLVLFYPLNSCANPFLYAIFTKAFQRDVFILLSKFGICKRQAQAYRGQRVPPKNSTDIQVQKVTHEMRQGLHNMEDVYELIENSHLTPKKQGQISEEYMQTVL
Procedure, shortened: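 Antagonist mode: compound-treated TSHR-expressing HEK293 cells were stimulated with 1.5 ng/mL TSH (final) in presence of Ro20-1724 for 30 min at RT. HTRF cAMP detection after 1 h; each compound tested at 15 concentrations, triplicate.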

[12] = qHTS assay to identify small molecule agonists of the estrogen receptor alpha (ER-alpha) signaling pathway in the presence of an antagonist - cell viability counter screen (AID 1259386);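 also: cells exposed to compounds for 22 h at 37 °C before the viability read; nearly all actives have a fitted effect of over 30% in size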; also: potency is read from the fitted curve at half-maximal effect
Procedure, shortened: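 Cell viability in VM7Luc4E2 cells (endogenous full-length ER-alpha) measured by CellTiter-Fluor fluorescence in the same wells as the luciferase screen. Cells pre-cultured 5 days in charcoal-stripped serum, then treated 22 h with compounds at 15 concentrations plus 10.0nM ICI-182,780.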

[13] = target: Progesterone receptor (Homo sapiens) (UniProt P06401); assay: qHTS assay to identify small molecule agonists of the progesterone receptor (PR) signaling pathway (AID 1346784; calls by dose curve; also: nearly all actives have a fitted effect of over 30% in size)
Progesterone receptor (Homo sapiens), sequence (P06401 whole entry, looked up): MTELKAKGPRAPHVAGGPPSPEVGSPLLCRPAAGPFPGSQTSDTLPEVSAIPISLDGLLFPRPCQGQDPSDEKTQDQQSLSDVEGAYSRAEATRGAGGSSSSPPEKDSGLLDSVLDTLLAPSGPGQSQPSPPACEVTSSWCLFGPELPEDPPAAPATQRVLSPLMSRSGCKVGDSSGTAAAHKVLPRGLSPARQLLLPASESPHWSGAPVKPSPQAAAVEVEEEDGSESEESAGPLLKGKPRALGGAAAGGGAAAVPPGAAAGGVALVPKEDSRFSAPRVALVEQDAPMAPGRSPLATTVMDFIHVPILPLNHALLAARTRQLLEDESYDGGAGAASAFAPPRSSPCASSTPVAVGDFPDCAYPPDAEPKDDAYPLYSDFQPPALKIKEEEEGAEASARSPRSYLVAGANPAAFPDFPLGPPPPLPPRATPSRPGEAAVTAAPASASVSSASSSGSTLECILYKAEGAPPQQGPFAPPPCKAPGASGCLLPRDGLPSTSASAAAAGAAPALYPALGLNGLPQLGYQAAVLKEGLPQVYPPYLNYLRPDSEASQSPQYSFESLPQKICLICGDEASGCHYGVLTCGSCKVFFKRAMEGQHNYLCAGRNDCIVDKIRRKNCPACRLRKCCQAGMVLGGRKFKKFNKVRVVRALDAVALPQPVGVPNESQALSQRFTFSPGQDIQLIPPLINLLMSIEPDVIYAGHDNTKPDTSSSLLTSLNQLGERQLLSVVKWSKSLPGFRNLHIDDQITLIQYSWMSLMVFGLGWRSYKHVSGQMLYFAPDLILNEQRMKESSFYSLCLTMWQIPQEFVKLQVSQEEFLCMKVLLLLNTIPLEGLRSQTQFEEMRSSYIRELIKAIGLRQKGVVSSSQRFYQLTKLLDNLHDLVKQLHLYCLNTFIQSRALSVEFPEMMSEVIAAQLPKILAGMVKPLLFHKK
Procedure, shortened: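 PR-UAS-bla HEK 293T cells (beta-lactamase reporter under UAS) in 2% charcoal-stripped FBS, dosed with 23 nL compound after 6 hr, incubated 16hr at 37C. LiveBLAzer B/G FRET substrate added, fluorescence read after 2 hours.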

[14] = qHTS assay to identify small molecule antagonists of the progesterone receptor (PR) signaling pathway - cell viability counter screen (AID 1346798); also: series mostly up to about 92 µM; nearly all actives have a fitted effect of over 50% in size
Procedure, shortened: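 PR-UAS-bla HEK293T cells, 3,000/well in 2% charcoal-stripped FBS medium, dosed with compounds plus R5020 agonist and incubated 16 h at 37C. Viability then measured in the same wells by CellTiter-Glo luminescence after 30 min at RT.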

[15] = qHTS assay to identify small molecule agonists of the progesterone receptor (PR) signaling pathway - cell viability counter screen (AID 1346799; calls by dose curve; also: nearly all actives have a fitted effect of over 45% in size)
Procedure, shortened: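 Counter screen in the PR-UAS-bla HEK293T wells (2% charcoal-stripped FBS, 16 h compound exposure at 37 C) after the bla read. CellTiter-Glo added, 30 min at room temperature, luminescence read as cell viability.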

[16] = qHTS assay to identify small molecule antagonists of the TGF-beta/Smad signaling pathway - cell viability counter screen (AID 1346824); also: nearly all actives have a fitted effect of over 50% in size
Procedure, shortened: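 Cytotoxicity counter-screen run in the same wells as the beta-lactamase Smad reporter read: CellTiter-Glo luminescence after 30 min at room temperature. HEK 293T SBE-bla cells had 5 hr compound exposure at 37 C with TGF-beta1 (0.25 ng/mL stock).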

[17] = target: Estrogen receptor beta (Homo sapiens) (UniProt Q92731); assay: qHTS assay to identify small molecule agonists of the estrogen receptor beta (ER-beta) signaling pathway (AID 1259377; active = well fitted activation curve with a large enough effect in the signal ratio in the repeat runs, not every such curve was filed as active; the % refers to the signal ratio)
Estrogen receptor beta (Homo sapiens), sequence (Q92731 whole entry, looked up): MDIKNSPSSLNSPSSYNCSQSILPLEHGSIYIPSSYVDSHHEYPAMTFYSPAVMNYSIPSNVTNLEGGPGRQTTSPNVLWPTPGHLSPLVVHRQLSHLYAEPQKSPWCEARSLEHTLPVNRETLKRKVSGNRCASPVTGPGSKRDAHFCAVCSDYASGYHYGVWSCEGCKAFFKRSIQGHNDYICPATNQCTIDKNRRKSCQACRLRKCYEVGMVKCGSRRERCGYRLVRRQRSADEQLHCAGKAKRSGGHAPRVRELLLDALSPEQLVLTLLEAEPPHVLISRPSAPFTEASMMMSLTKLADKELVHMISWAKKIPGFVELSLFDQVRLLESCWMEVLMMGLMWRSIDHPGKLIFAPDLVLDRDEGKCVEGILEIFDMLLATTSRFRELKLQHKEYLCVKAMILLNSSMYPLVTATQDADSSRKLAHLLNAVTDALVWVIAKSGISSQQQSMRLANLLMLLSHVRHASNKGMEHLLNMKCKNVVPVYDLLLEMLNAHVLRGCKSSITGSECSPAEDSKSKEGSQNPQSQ
Procedure, shortened: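 ER-beta-UAS-bla HEK293T cells in medium with 2% charcoal-stripped FBS were exposed to compounds for 16 h at 37C. Beta-lactamase reporter activity was read as fluorescence after 2 h with LiveBLAzer B/G FRET substrate at room temperature.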

[18] = qHTS assay to identify small molecule agonists or antagonists of the thyroid stimulating hormone receptor (TSHR) signaling pathway - wild type cell line counter screen (AID 1259384; calls by dose curve)
Procedure, shortened: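 Counter screen in untransfected Hek293: compounds (15-point titration, triplicate) plus phosphodiesterase inhibitor Ro20-1724 added after 18 h plating; 30 min RT. Intracellular cAMP via competitive d2/cryptate immunoassay, 1 h incubation.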

[19] = target: Progesterone receptor (Homo sapiens) (UniProt P06401); assay: qHTS assay to identify small molecule antagonists of the progesterone receptor (PR) signaling pathway (AID 1346795; active = well fitted inhibition curve with a large enough effect in the signal ratio in the repeat runs, not every such curve was filed as active; the % refers to the signal ratio)
Procedure, shortened: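 PR-UAS-bla HEK293T cells with beta-lactamase reporter under UAS control, in 2% charcoal-stripped FBS, treated with compounds plus 1 nM promegestone (R5020, final) for 16 hr at 37C. Read-out: FRET beta-lactamase substrate fluorescence after 2 hr at room temperature.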

[20] = target: Estrogen receptor beta (Homo sapiens) (UniProt Q92731); assay: qHTS assay to identify small molecule antagonists of the estrogen receptor beta (ER-beta) signaling pathway (AID 1259378; active = well fitted inhibition curve with a large enough effect in the signal ratio in the repeat runs, not every such curve was filed as active; the % refers to the signal ratio)
Procedure, shortened: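 Antagonist mode: compounds added to beta-lactamase reporter HEK293T ER-beta-UAS cells stimulated with E2 (1nM final), 16 hr at 37C. LiveBLAzer B/G FRET substrate, 2 hours room temperature, fluorescence read-out.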

SMILES	Potency [1]	outcome [2]	Potency [3]	Potency [4]	outcome [5]	Potency [6]	Potency [7]	outcome [8]	outcome [9]	outcome [10]	outcome [11]	Potency [12]	Potency [13]	Potency [14]	Potency [15]	outcome [16]	Potency [17]	outcome [18]	Potency [19]	outcome [20]
OC[C@@H](O)[C@H](O)[C@@H](O)[C@@H](O)CO	inactive	inactive	inactive	inactive	inactive	inactive	inactive	inactive	inactive	inactive	inactive	inactive	inactive	inactive	inactive	inactive	–	–	–	–
Nc1nc(=O)n([C@@H]2O[C@H](CO)[C@@H](O)[C@@H]2F)cc1I	inactive	inactive	inactive	inactive	inactive	inactive	–	inactive	inactive	inactive	inactive	inactive	inactive	–	inactive	–	inactive	inactive	inactive	–
O=C(O)/C=C/c1ccccc1	inactive	inactive	inactive	inactive	inactive	inactive	inactive	inactive	inactive	inactive	inactive	inactive	–	inactive	inactive	inactive	–	inactive	inactive	–
COc1ccc(N=Nc2cc(C)c(N=Nc3ccc(S(=O)(=O)O)cc3)cc2OC)cc1	inactive	inactive	54.5 µM (active)	inactive	inactive	inactive	48.6 µM (active)	inactive	inactive	–	–	27.3 µM (active)	inactive	inactive	inactive	inactive	inactive	–	–	–
O=C(O)c1ccccc1C(=O)Nc1ccc(S(=O)(=O)Nc2nccs2)cc1	inactive	inactive	inactive	inactive	inactive	inactive	inactive	inactive	–	–	–	inactive	inactive	inactive	inactive	inactive	inactive	–	inactive	–
O=C1OC(=O)c2cc(Oc3ccc4c(c3)C(=O)OC4=O)ccc21	inactive	inactive	inactive	inactive	inactive	inactive	inactive	inactive	inactive	inactive	inactive	inactive	–	inactive	inactive	inactive	–	inactive	inactive	inactive
CNC(=O)C(c1ccccc1)c1ccccc1	inactive	inactive	inactive	inactive	inactive	inactive	inactive	inactive	inactive	inactive	inactive	inactive	–	–	inactive	–	inactive	inactive	–	–
